This is an account of results in PubChem BioAssay (NCI).

Among the test systems are SR leukemia; RPMI-8226 leukemia; OVCAR-8 ovarian; OVCAR-5 ovarian; OVCAR-4 ovarian; SK-OV-3 ovarian; IGROV1 ovarian; OVCAR-3 ovarian; NCI/ADR-RES ovarian; HS 578T breast.
Common to all, as to assay: NCI-60 one-dose screen, 48 h (100 = growth as untreated, 0 = no growth, -100 = all killed)
Holding throughout (conditions): 10 µM unless noted

This is part of a sample that, as a whole, favours compounds with a hit. Of some 83,000 tested, about 20% had one in any assay.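 Values shown are percent growth following 48 h exposure of cells in 96-well plates to a single concentration of compound; below 10 was considered active.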 Values without a mark were called inactive. Active and inactive are the calls of the source.

As for `CC(C)N=C(N)/N=C(\N)Nc1ccc2ccc3ccccc3c2c1`, the growth with SR leukemia was -47.3% (active); in the test with RPMI-8226 leukemia it was -26.9% (active); in the test with OVCAR-8 ovarian it was -60.2% (active); in the test on OVCAR-5 ovarian, -88.5% (active); in the test on OVCAR-4 ovarian, -56.9% (active); in the test on SK-OV-3 ovarian it was -63.3% (active). For the same compound, the growth in the test on IGROV1 ovarian is -56.7% (active); in the test on OVCAR-3 ovarian it was -83% (active); in the test on NCI/ADR-RES ovarian, 41.5%.

Regarding `CCOc1ccc(C(CN2CCOCC2)C(C)=O)cc1OC` (configuration not stated), the growth was 65.2% with SR leukemia; 62.3% with RPMI-8226 leukemia; 96.3% in the test with OVCAR-8 ovarian; 99.1% with OVCAR-5 ovarian; 98.2% with OVCAR-4 ovarian; 113% in the test with IGROV1 ovarian. For the same compound, the growth in the test on OVCAR-3 ovarian is 88.3%; in the test with HS 578T breast it was 97.7%; in the test on NCI/ADR-RES ovarian, 107%.

Regarding `CCNc1nnnn1CC`, the growth in the test with SR leukemia is 108%; in the test with RPMI-8226 leukemia, 107%; in the test with OVCAR-8 ovarian, 113%; with OVCAR-5 ovarian, 115%; in the test on OVCAR-4 ovarian it was 110%; in the test with IGROV1 ovarian it was 115%. For the same compound, the growth in the test with OVCAR-3 ovarian was 109%; in the test with HS 578T breast, 102%; in the test on NCI/ADR-RES ovarian, 110%.
